Test results taken from PubChem BioAssay (NCATS).
Records with an inconclusive call do not appear. Calls of active or inactive are those of the source. Calls come from the whole dose curve; as a rule, active = well fitted curve in the direction sought with a large enough effect; inconclusive = small, poorly fitted or top-dose-only effect, or another doubt; inactive = no such curve, though single readings can be large; an effect the other way counts as inactive or inconclusive.

Tests used:
HaCat = experiment: Cytotoxic Profiling of Annotated Libraries Using Quantitative High-Throughput Screening (AID 1296008); conditions: Five cell lines viability, CellTiter-Glo ATP luminescence, 48-72 h; max response: stronger effect = lower value; note: nearly all actives have a fitted effect of over 60% in size
In short: (§1)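 Cells exposed to compounds for 48 or 72 hr at 37 degrees Celsius. Viability read as ATP-coupled luminescence with CellTiter-Glo after 10 min at room temperature.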

KB-3-1 = experiment: as above; conditions: Five cell lines viability, CellTiter-Glo ATP luminescence, 48-72 h; max response: stronger effect = lower value
In short: as §1

NIH3T3 = experiment: as above; conditions: Five cell lines viability, CellTiter-Glo ATP luminescence, 48-72 h; max response: stronger effect = lower value
In short: as §1

C33A = experiment: Primary qHTS to identify gynecologic anti-cancer compounds using libraries of approved drugs and bioactive compounds (AID 1345084); conditions: Gynecologic cancer cell panel viability, ATPlite luminescence, 48 h; series mostly up to 57.5 µM; note: nearly all actives have a fitted effect of over 55% in size
In short: (§2)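 Cytotoxicity screen measuring ATP content by luciferase luminescence. Each compound is applied at five concentrations for 48 h at 37 C with 5% CO2.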

CAOV3 = experiment: as above; conditions: Gynecologic cancer cell panel viability, ATPlite luminescence, 48 h; series mostly up to 57.5 µM
In short: as §2

CASKI = experiment: as above; conditions: Gynecologic cancer cell panel viability, ATPlite luminescence, 48 h; series mostly up to 57.5 µM
In short: as §2

Es-2 = experiment: as above; conditions: Gynecologic cancer cell panel viability, ATPlite luminescence, 48 h; series mostly up to 57.5 µM
In short: as §2

HeLa = experiment: as above; conditions: Gynecologic cancer cell panel viability, ATPlite luminescence, 48 h; series mostly up to 57.5 µM
In short: as §2

Hek293T = experiment: as above; conditions: Gynecologic cancer cell panel viability, ATPlite luminescence, 48 h, control line for the selectivity index; series mostly up to 57.5 µM
In short: as §2

JEG-3 = experiment: as above; conditions: Gynecologic cancer cell panel viability, ATPlite luminescence, 48 h; series mostly up to 57.5 µM
In short: as §2

OV90 = experiment: as above; conditions: Gynecologic cancer cell panel viability, ATPlite luminescence, 48 h; series mostly up to 57.5 µM
In short: as §2
% is set by controls: 0 for no effect and ±100 for the full control effect; potency is the fitted concentration of half-maximal effect.

C=C1CCC2C(C(C)(C)O)CCC2(C)CC(O)C(=C)CCC1O (stereo not given)
inactive: max response (HaCat) -2.57% | max response (KB-3-1) 2.13% | max response (NIH3T3) -9.68% | Potency (C33A) | Potency (CAOV3) | Potency (CASKI) | Potency (Es-2) | Potency (HeLa) | Potency (Hek293T) | Potency (JEG-3) | Potency (OV90)

CC(C)=CCC(O)/C(C)=C/CO[C@@H]1O[C@H](CO)[C@@H](O)[C@H](O)[C@H]1O (stereo not given in full)
inactive: max response (HaCat) -6.63% | outcome (KB-3-1) | max response (NIH3T3) 0.203% | Potency (C33A) | Potency (CAOV3) | Potency (CASKI) | Potency (Es-2) | Potency (HeLa) | Potency (Hek293T) | Potency (JEG-3) | Potency (OV90)

CC(C)=CCC[C@](C)(O)[C@H]1CC[C@]2(C)[C@@H]1[C@H](O)CC1[C@@]3(C)CC[C@H](O)C(C)(C)C3[C@@H](O[C@@H]3O[C@H](CO)[C@@H](O)[C@H](O)[C@H]3O[C@@H]3OC[C@@H](O)[C@H](O)[C@H]3O)C[C@]12C (stereo not given in full)
inactive: max response (HaCat) -1.39% | outcome (KB-3-1) | max response (NIH3T3) 1.41% | Potency (C33A) | Potency (CAOV3) | Potency (CASKI) | Potency (Es-2) | Potency (HeLa) | Potency (Hek293T) | Potency (JEG-3) | Potency (OV90)

CC1=C(CCC(C)O[C@@H]2O[C@H](CO)[C@@H](O)[C@H](O)[C@H]2O)C(C)(C)CCC1=O (stereo not given in full)
inactive: max response (HaCat) -0.525% | max response (KB-3-1) 8.72% | max response (NIH3T3) -15.3% | Potency (C33A) | Potency (CAOV3) | Potency (CASKI) | Potency (Es-2) | Potency (HeLa) | Potency (Hek293T) | Potency (JEG-3) | Potency (OV90)

C[C@@H]1C(=O)O[C@H](C)[C@H]1CC(=O)[C@](C)(O)[C@H]1CC[C@@]2(O)C3=CC(=O)[C@@H]4C[C@@H](O)[C@@H](O)C[C@]4(C)C3CC[C@]12C (stereo not given in full)
inactive: max response (HaCat) -15.8% | max response (KB-3-1) -2.99% | max response (NIH3T3) 1.5% | Potency (C33A) | Potency (CAOV3) | Potency (CASKI) | Potency (Es-2) | Potency (HeLa) | Potency (Hek293T) | Potency (JEG-3) | Potency (OV90)

CC1(C)CCCC2(C)C1CC=C1C(=O)OC(O)C12O (stereo not given)
inactive: max response (HaCat) 3.25% | max response (KB-3-1) 3.77% | max response (NIH3T3) 0.868% | Potency (C33A) | Potency (CAOV3) | Potency (CASKI) | Potency (Es-2) | Potency (HeLa) | Potency (Hek293T) | Potency (JEG-3) | Potency (OV90)

C[C@@H]1O[C@@H](O[C@H]2[C@@H]3C=CO[C@@H](O[C@@H]4O[C@H](CO)[C@@H](O)[C@H](O)[C@H]4O)[C@@H]3[C@@]3(CO)O[C@@H]23)[C@H](OC(=O)/C=C/c2ccc(O)c(O)c2)[C@H](O)[C@H]1O
inactive: max response (HaCat) 1.24% | max response (KB-3-1) 6.2% | max response (NIH3T3) -3.69% | Potency (C33A) | Potency (CAOV3) | Potency (CASKI) | Potency (Es-2) | Potency (HeLa) | Potency (Hek293T) | Potency (JEG-3) | Potency (OV90)

Cc1cc(C)cc(C(=O)NOCCCCCC(=O)NO)c1
active: Potency (HaCat) 1.84 µM | Potency (KB-3-1) 2.06 µM | Potency (NIH3T3) 5.8 µM | Potency (C33A) 3.98 µM | Potency (CAOV3) 8.91 µM | Potency (CASKI) 7.08 µM | Potency (Es-2) 3.16 µM | Potency (HeLa) 3.16 µM | Potency (Hek293T) 3.55 µM | Potency (JEG-3) 3.16 µM | Potency (OV90) 3.98 µM

CC(C)CC1NC(=O)C(C)NC(=O)C(CC(C)C)OC(=O)CCCNC1=O (stereo not given)
inactive: max response (HaCat) -8.69% | outcome (KB-3-1) | max response (NIH3T3) -22.2% | Potency (C33A) | Potency (CAOV3) | Potency (CASKI) | Potency (Es-2) | Potency (HeLa) | Potency (Hek293T) | Potency (JEG-3) | Potency (OV90)

COc1ccccc1Oc1ccc(N(Cc2cccnc2)S(=O)(=O)CC(F)(F)F)cc1
inactive: max response (HaCat) 0.0707% | max response (KB-3-1) -5.75% | max response (NIH3T3) -1.58% | Potency (C33A) | Potency (CAOV3) | Potency (CASKI) | Potency (Es-2) | Potency (HeLa) | Potency (Hek293T) | Potency (JEG-3) | Potency (OV90)

CC(=O)OC1C(OC(=O)c2ccccc2)C2C(C)(C)CC(=O)CC2(C)C23CCC(C)(C2)C(O)CC13 (stereo not given)
inactive: max response (HaCat) 1.97% | max response (KB-3-1) -13.9% | max response (NIH3T3) -5.55% | Potency (C33A) | Potency (CAOV3) | Potency (CASKI) | Potency (Es-2) | Potency (HeLa) | Potency (Hek293T) | Potency (JEG-3) | Potency (OV90)

CC(C)=CCC[C@](C)(O[C@@H]1O[C@H](CO)[C@@H](O)[C@H](O)[C@H]1O)[C@H]1CC[C@]2(C)[C@@H]1[C@H](O)CC1[C@@]3(C)CC[C@H](O)C(C)(C)C3[C@@H](O[C@@H]3O[C@H](CO)[C@@H](O)[C@H](O)[C@H]3O)C[C@]12C (stereo not given in full)
inactive: max response (HaCat) 4.06% | max response (KB-3-1) 9.79% | max response (NIH3T3) -17.5% | Potency (C33A) | Potency (CAOV3) | Potency (CASKI) | Potency (Es-2) | Potency (HeLa) | Potency (Hek293T) | Potency (JEG-3) | Potency (OV90)

C=C1CC2C(C)(CCC(=O)O)C(C(C)(C)O)CCC2(C)C2C(=O)OC(C)(C(=O)OC)C(=O)C12C (stereo not given)
inactive: max response (HaCat) 4.3% | outcome (KB-3-1) | max response (NIH3T3) -2.52% | Potency (C33A) | Potency (CAOV3) | Potency (CASKI) | Potency (Es-2) | Potency (HeLa) | Potency (Hek293T) | Potency (JEG-3) | Potency (OV90)

CC1(C)CC[C@]2(C(=O)O[C@@H]3O[C@H](CO)[C@@H](O)[C@H](O)[C@H]3O)CC[C@]3(C)C(=CCC4[C@@]5(C)C[C@@H](O)[C@H](O)[C@](C)(C(=O)O)C5CC[C@]43C)C2C1O (stereo not given in full)
inactive: max response (HaCat) 1.77% | max response (KB-3-1) -4.21% | max response (NIH3T3) -9.14% | Potency (C33A) | Potency (CAOV3) | Potency (CASKI) | Potency (Es-2) | Potency (HeLa) | Potency (Hek293T) | Potency (JEG-3) | Potency (OV90)

CC(CO)C1CCC2(C)CC3C(CO)CC(O)C3C(C)(O)C/C=C/12 (stereo not given)
inactive: max response (HaCat) -5.8% | outcome (KB-3-1) | max response (NIH3T3) 0.217% | Potency (C33A) | Potency (CAOV3) | Potency (CASKI) | Potency (Es-2) | Potency (HeLa) | Potency (Hek293T) | Potency (JEG-3) | Potency (OV90)

Cc1cn(C2C=CC(CO)O2)c(=O)[nH]c1=O (stereo not given)
inactive: max response (HaCat) -43.4% | max response (KB-3-1) 6.19% | max response (NIH3T3) -7.77% | Potency (C33A) | Potency (CAOV3) | Potency (CASKI) | Potency (Es-2) | Potency (HeLa) | Potency (Hek293T) | Potency (JEG-3) | Potency (OV90)

CC(C)[C@@H]1C(=O)N(S(C)(=O)=O)[C@@H]2CCN(C(=O)/C=C/CN3CCCCC3)[C@H]21
inactive: max response (HaCat) -0.855% | max response (KB-3-1) 5.42% | max response (NIH3T3) 1.85% | Potency (C33A) | Potency (CAOV3) | Potency (CASKI) | Potency (Es-2) | Potency (HeLa) | Potency (Hek293T) | Potency (JEG-3) | Potency (OV90)

COc1cc(/C=C/C(=O)OC[C@H]2O[C@@](CO)(O[C@H]3O[C@H](CO)[C@@H](O)[C@H](O)[C@H]3O)[C@@H](OC(=O)/C=C/c3ccc(O)c(OC)c3)[C@@H]2O)ccc1O
inactive: max response (HaCat) -7.21% | max response (KB-3-1) -7.62% | max response (NIH3T3) 0.754% | Potency (C33A) | Potency (CAOV3) | Potency (CASKI) | Potency (Es-2) | Potency (HeLa) | Potency (Hek293T) | Potency (JEG-3) | Potency (OV90)

C=C[C@H]1CN2CC[C@H]1C[C@@H]2C(O)c1ccnc2ccc(OC)cc12 (stereo not given in full)
inactive: max response (HaCat) 2.46% | max response (KB-3-1) 4.51% | max response (NIH3T3) 3.58% | Potency (C33A) | Potency (CAOV3) | Potency (CASKI) | Potency (Es-2) | Potency (HeLa) | Potency (Hek293T) | Potency (JEG-3) | Potency (OV90)

COc1c2c(c(C)c3c1C(=O)OC3)O[C@@]1(C)CCC3(C(C)(C)O)OC(=O)CC[C@]3(C)[C@H]1C2 (stereo not given in full)
inactive: max response (HaCat) -17.1% | outcome (KB-3-1) | max response (NIH3T3) -21.1% | Potency (C33A) | Potency (CAOV3) | Potency (CASKI) | Potency (Es-2) | Potency (HeLa) | Potency (Hek293T) | Potency (JEG-3) | Potency (OV90)
